Consider 39 compounds from PubChem BioAssay (NCI).

Compounds without any hit were thinned out: in the full panel of roughly 83,000, 20% have a hit.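 Single-dose data. Exposure time 48 hours. Values below 10 considered active.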 Unmarked numbers belong to inactive results. Active and inactive are the calls of the source.

In the experiment the test system is MDA-MB-468 breast. The experiment can be described thus: NCI-60 one-dose screen, 48 h (100 = growth as untreated, 0 = no growth, -100 = all killed). The settings on record: 10 µM unless noted.
Take `COc1ccc2cn3c4ccc(O)cc4[nH]c(=O)c3c2c1`: the growth is -11.9% (active).

In the case of `Cc1cc(C)c2c(n1)sc1c(Nc3ccc(O)cc3)ncnc12`, the growth is 23.8%.

Regarding `O=C(Nc1ccc(-c2nc(-c3cccc(OCCN4CCOCC4)c3)c(-c3ccnc(Br)c3)[nH]2)cc1)c1ccccc1`, the growth is -6.35% (active).

With `CCNc1ncnc2c1cnn2C1CCCO1` (centres undefined), the growth was 102%.

For `C#C[C@@]1(O)[C@@H](CO)O[C@@H](n2cc(Cl)c3c(N)ccnc32)[C@@H]1O`, the growth is 72.3%.

As to `NC(=O)c1ncn([C@@H]2O[C@H](CO)[C@@H](O)[C@H]2O)n1`, the growth is 83.7%.

Turning to `COc1ccc(C2(O)CCCCC2)cc1`, the growth was 95.2%.

Regarding `Cc1cc(N2CCOCC2)nc(NCc2cc(Nc3ccnc4cc(Cl)ccc34)ccc2F)n1`, the growth is -71.9% (active).

As to `O=C(Nc1cccc2c1C(=O)c1cccc(Nc3cccc4c3C(=O)c3cccc(NC(=O)c5ccccc5)c3C4=O)c1C2=O)c1ccccc1`, the growth is 126%.

Regarding `Cc1cc2nc3c4cc(Cl)ccc4n(CCN(C)C)c3nc2cc1C`, the growth is -42.1% (active).

Regarding `COc1ccccc1/C=C/C(=O)c1ccccc1`, the growth is 21.4%.

Consider `Oc1c(CNCCNCc2cc(Cl)cc(Cc3ccccc3)c2O)cc(Cl)cc1Cc1ccccc1`, for which the growth is 24.2%.

As for `COC(=O)CC(=O)C(=O)OC`, the growth was 95.3%.

Consider `O=C(NCCc1ccccc1)Nc1ccc2cc3ccc(NC(=O)NCCc4ccccc4)cc3nc2c1`, for which the growth is -5.36% (active).

For the compound `CC(C)c1ccc(NC(=O)Cc2ccc(Nc3ncnc4cc(-c5cnn(CCN(C)C)c5)ccc34)cc2)cc1`, the growth was -86.9% [30 µM] (active).

As to `O=C(Nc1nc(-c2ccccc2)nc2c1sc(=S)n2-c1ccccc1)C(F)(F)F`, the growth is 105%.

With `Cc1ccc(C2=NN(C)C(=O)C3(CCCC3)C2)cc1`, the growth is 98.7%.

For the compound `COc1cc(OC)c(/C=C/c2ccc3ccccc3[n+]2C)c(OC)c1`, the growth is -13.7% (active).

Take `Cc1nc(Nc2cccc(NC(=O)Nc3ccc(Cl)cc3)c2)c2ccccc2n1`: the growth is 75%.

Take `COc1cc(C(=O)c2cc(C(C)=O)c3c(C)cccn23)cc(OC)c1OC`: the growth is 81.8%.

Consider `O=C(COc1cccc2cccnc12)Nc1ccc(C(=O)/C=C/c2ccc(Cl)cc2)cc1`, for which the growth was 89.3%.

With `CC(C)(C)N1CCC1CN` (centres undefined), the growth was 97.2%.

Consider `O=c1[nH]c2ccc(Cl)cc2cc1CSc1ccccc1Nc1nccc(-c2ccc(Cl)cc2)n1`, for which the growth is 93.3%.

For the compound `N#CC1(C#N)C2=C(CCCC2)NC(c2c(F)cccc2Cl)C1(C#N)C#N` (centres undefined), the growth is 53%.

Regarding `CCOC(=O)/C=C1\S/C(=N\Nc2cc(=O)[nH]c3ccc(Cl)cc23)N(c2ccccc2)C1=O`, the growth is 80.8%.

With `CC(C)OC(=O)Nc1ccc(-c2nc(-c3cccc(OCCN4CCOCC4)c3)c(-c3ccnc(Br)c3)[nH]2)cc1`, the growth is -1.08% (active).

On to `O=C1CC[C@H](c2ccc(O)c3c2C(=O)[C@@H]2O[C@@H]2C3=O)c2cccc(O)c21`, for which the growth is -64.8% (active).

As for `CN(C)C1CCN(C(=O)c2ccc(NC(=O)Nc3ccc(-c4nc(N5CCOCC5)c5cccn5n4)cc3)cc2)CC1`, the growth is -60.1% (active).

For `Cc1cc(C)c2nc(C)c(C)[n+]([O-])c2c1`, the growth is 101%.

In the case of `CC(=O)N/C(=C1/OC(C(O)C(O)C(O)CO)CN1C)[P+](c1ccccc1)(c1ccccc1)c1ccccc1` (centres undefined), the growth is 106%.

For the compound `COc1ccc(-c2nc(SCC(C)C)nc(Nc3ccc(C(=O)O)cc3)c2C#N)cc1`, the growth is 91.3%.

Regarding `COc1ccc(F)c(F)c1C(=O)c1cnc(NC2CCN(S(C)(=O)=O)CC2)nc1N`, the growth was -59.4% (active).

As for `CS(=O)(=O)c1ccc(-c2nc3cc(Cl)ccc3n2CC(=O)NO)cc1`, the growth is 96%.

On to `OCCN1CCN(CCCN2c3ccccc3Sc3ccc(C(F)(F)F)cc32)CC1`, for which the growth is -47.1% (active).

Turning to `C#CCn1cc(C=C2C(=O)NC(=S)NC2=O)c2cc(Cl)ccc21`, the growth is 32.5%.

In the case of `CC(C)Sc1nc(-c2ccc(Br)cc2)c(C#N)c(N2CCCCC2)n1`, the growth is 93.9%.

For the compound `COc1cc(-c2cc(-c3ccc(Nc4nc(Nc5ccccc5)nc(Nc5ccc(Cl)cc5)n4)cc3)nc(N)n2)cc(OC)c1OC`, the growth was 90.7%.

Regarding `CCOc1nc(-c2ccco2)n2nc(-c3ccco3)cc2n1`, the growth is -5.05% (active).

In the case of `O=C(/C=C/c1cccc(F)c1)c1cccc(OCCCOc2cccc(C(=O)/C=C/c3cccc(F)c3)c2)c1`, the growth was 75.2%.
